Several values for one entry are separate records, joined by “and”; a condition that tells them apart may be missing. Equal entries are not always repeated. Results filed as inconclusive are left out. Where a call stands in place of a potency, no number is given. Activity calls are given as the source filed them. Unless noted, the call rests on the fitted dose curve; in most records, active means well fitted curve in the direction sought with a large enough effect; inconclusive means small, poorly fitted or top-dose-only effect, or another doubt; inactive means no such curve, though single readings can be large; an effect the other way counts as inactive or inconclusive.
Assays:
[1] = qHTS assay for environmental chemicals that activate the Aryl hydrocarbon Receptor (AhR) signaling pathway (AID 651777); conditions: 1A2-DRE human hepatoma cells, luciferase, 24 h; stronger effect = higher value; further: nearly all actives have a fitted effect of over 15% in size
Outline: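 Induction of CYP1A2 transcription through AhR is detected by luciferase in 1A2-DRE hepatoma cells. Compounds or DMSO act for 24 hr at 37 C before a 30 min One-Glo step at room temperature.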

[2] = biological target: Peroxisome proliferator-activated receptor alpha (Homo sapiens) (UniProt Q07869); experiment: qHTS assay for small molecule agonists of the peroxisome proliferator-activated receptor alpha (PPARalpha) signaling pathway (AID 651778); conditions: PathHunter PPARalpha complementation, chemiluminescence, 6 h; stronger effect = higher value
Outline: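 Chemiluminescence from complemented enzyme reported PPARalpha activation in cells after 6 hr of compound treatment at 37 C. The detection reagent was incubated for 60 min at room temperature, and compounds were scored as agonists.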

[3] = biological target: Nuclear receptor ROR-gamma (Homo sapiens) (UniProt P51449); experiment: qHTS assay for small molecule antagonists of the retinoid-related orphan receptor gamma (ROR-gamma) signaling pathway (AID 651802); conditions: ROR-gamma antagonist cell reporter assay; series mostly up to 92.2 µM;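 further: CHO cells with doxycycline-induced ROR-gamma expression; luciferase reporter luminescence driven by ROR response element; nearly all actives have a fitted effect of over 60% in size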
Outline: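 Luminescence (One-Glo, 30 min RT) measured 16 h after compound addition and doxycycline induction at 37C. Reporter: RORE-luciferase under TET-inducible ROR-gamma in CHO cells.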

[4] = biological target: Arylsulfatase A (Homo sapiens) (UniProt P15289); experiment: qHTS screen for enhancers of Arylsulfatase A (ASA1): LOPAC Validation Assay (AID 720538); conditions: ASA enzyme activity, LOPAC qHTS enhancer assay; series mostly up to 57.5 µM
Outline: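 MLD patient fibroblasts (SV40, ASA-I179S), 1536-well; adhere 6 hrs; cpd 48h, 37 degree C, 5% CO2; pNCS 0.5mM final in lysis buffer, 14h RT; stop 1N NaOH final; fluor. Ex525/Em598.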

[5] = qHTS for compounds that reverse cellular toxicity of Amyloid beta (A-beta) peptide in yeast: LOPAC Validation Assay (AID 720559); conditions: yeast expressing A-beta; series mostly up to 46.1 µM
Outline: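 Medium dispensed, compounds pinned, A-beta yeast suspension added; plates held at 30 C for 48 hr; absorbance measured at 600 nm to gauge growth; values scaled between DMSO and FeCl3/clioquinol (equimolar) controls.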

[6] = qHTS for Activators of Parkin Expression: LOPAC Validation Assay (NLuc Reporter) (AID 720572); conditions: Parkin promoter NanoLuc reporter cells, luminescence; series mostly up to 46.1 µM
Outline: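 Compound effects on Parkin promoter activity were measured as NanoLuc luminescence after 24 h at 37 C. The neuronal reporter line also carried FLuc, which was read first. LOPAC compounds were tested at 7 concentrations, with normalization to DMSO (0%) and positive control (100%).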

[7] = qHTS for Activators of Parkin Expression: LOPAC Validation Assay (FLuc Reporter) (AID 720573); conditions: Cell line, PRKN promoter firefly luciferase reporter, vehicle wells = 0, positive control = 100%; series mostly up to 46.1 µM
Outline: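 Cells seeded, 24 h; compounds pinned, 7-pt dose response; 24 h at 37 C/5% CO2; volume reduced; FLuc reagent 10 min RT; luminescence read. Normalization: DMSO = 0, positive control = 100%.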

[8] = qHTS assay for small molecule agonists of the antioxidant response element (ARE) signaling pathway measured by Nrf2-dependant transcriptional activity (AID 720636; active means well fitted curve in the direction sought with a large enough effect in the repeat runs; an effect the other way counts as inactive or inconclusive;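 further: HepG2 cells with an ARE-driven luciferase reporter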); conditions: ARE-luc HepG2, Nrf2 luciferase reporter, 16 h; series mostly up to 92.4 µM
Outline: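 We exposed ARE-luc HepG2 cells, seeded in assay medium with 1% dialyzed FBS and allowed 6 hr to adhere, to test compounds overnight (16 hr, 37 C) before measuring luciferase with ONE-Glo.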

[9] = qHTS assay for small molecule antagonists of the retinoid-related orphan receptor gamma (ROR-gamma) signaling pathway - cell viability counter screen (AID 720652; active means well fitted curve in the direction sought with a large enough effect in the repeat runs; an effect the other way counts as inactive or inconclusive;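 further: CHO reporter cells with doxycycline-induced ROR-gamma expression; compound exposure lasted 16 hr before ATP read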); conditions: RORgamma reporter cell line viability counter screen; series mostly up to 92.2 µM
Outline: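 Cytotoxicity counter screen: intracellular ATP (CellTiter-Glo luminescence) measured in the doxycycline-induced CHO RORE-luciferase reporter line after 16 hr compound exposure at 37 C, 5% CO2.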

[10] = qHTS assay for small molecule agonists of the antioxidant response element (ARE) signaling pathway measured by Nrf2-dependant transcriptional activity - cell viability counter screen (AID 720653; active means well fitted curve in the direction sought with a large enough effect in the repeat runs; an effect the other way counts as inactive or inconclusive); conditions: ARE-bla HepG2 viability, CellTiter-Glo ATP luminescence, 16 h; stronger effect = lower value
Outline: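 Cytotoxicity counter screen: intracellular ATP quantified by CellTiter-Glo luminescence in the same ARE-bla HepG2 plates, after 16 h compound exposure and a 2 h beta-lactamase substrate step.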

[11] = biological target: T1, Hexokinase-4 (Homo sapiens) + Glucokinase regulatory protein (Homo sapiens) (UniProt P35557+Q14397); experiment: qHTS assay for inhibitors of recombinant human GCK-GKRP interaction: Diaphorase-coupled assay (AID 743205); conditions: G6PDH/diaphorase resorufin fluorescence; series mostly up to 57.5 µM
Outline: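 25 mM Hepes pH 7.6, 5 mM glucose, 0.4 mM ATP, 4 U/ml G6PDH; 10 nM each GST-GCK/FLAG-GKRP. Kinetic fluorescence read, 1/min × 30 min. Normalized: DMSO ± enzyme = max/min.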

[12] = biological target: T1, Hexokinase-4 (Homo sapiens) + Glucokinase regulatory protein (Homo sapiens); experiment: qHTS assay for inhibitors of recombinant human GCK-GKRP interaction: HTRF assay (AID 743207); conditions: recombinant GCK-GKRP HTRF binding, 60 min, with sorbitol-6-phosphate; series mostly up to 57.5 µM
Outline: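 5 nM GST-GCK + 5 nM FLAG-GKRP + 2 uM S6P, pH 7.1 buffer (25 mM Hepes, 2 mM MgCl2, 25 mM KCl, 1 mM DTT, Tween/BSA); pin-transferred cpd; anti-FLAG XL665/anti-GST K; 60 min RT; HTRF.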

[13] = qHTS Assay for Identifying Gametocytocidal Compounds (AID 743244);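 further: actives lower the fluorescent signal which means gametocytes are killed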; conditions: P. falciparum 3D7 stage III-V gametocytes, alamarBlue, 72 h; max response: stronger effect = lower value
Outline: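 Compounds are pinned into medium, gametocytes (stage III–V, 3D7, 20,000 cells/well) added, and plates held 72 h at 37 °C in 5% CO2. AlamarBlue follows for 24 h before fluorescence reading.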

[14] = qHTS assay for cell viability of HEK293 cells (AID 743288); conditions: ATP luminescence (CellTiter-Glo), 18 h; max response: stronger effect = lower value; further: nearly all actives have a fitted effect of over 50% in size
Outline: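 Viable-cell counts were inferred from luciferase-based ATP content in HEK293 cells seeded at 2,000/well, pre-incubated ≥5 h, then dosed with DMSO-solubilised compounds for 18 h at 37 C.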

[15] = qHTS assay for cell viability of the p53RE-bla HCT-116 cell line (AID 743292); conditions: p53RE-bla HCT-116 viability, ATP luminescence, 16 h; series mostly up to 95 µM; further: nearly all actives have a fitted effect of over 55% in size
Outline: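 In this qHTS counter-screen, metabolically competent p53RE-bla HCT-116 cells were counted via their ATP content. Compounds were applied for 16 h at 37 C and luciferase-coupled luminescence was measured.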

[16] = biological target: Tyrosine-protein kinase Yes (Homo sapiens) (UniProt P07947); experiment: qHTS for small molecule inhibitors of Yes1 kinase: Primary Screen (AID 686947); conditions: Yes1 kinase biochemical qHTS inhibition; series mostly up to 76.9 µM; further: nearly all actives have a fitted effect of over 60% in size
Outline: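 ADP-Glo luminescence reports ADP formed by 4 nM Yes1 phosphorylating poly(E4Y) (0.3 mg/mL) with 0.1 mM ATP for 60 min at room temperature, following 20 min compound preincubation; normalised between DMSO wells with and without enzyme.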

[17] = qHTS for small molecule inhibitors of Yes1 kinase: Counter Assay (AID 686950); conditions: series mostly up to 76.9 µM;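 further: no kinase present so only ADP-Glo detection of a fixed ADP amount is tested; luminescence from ADP-Glo reporting ADP in a fixed ATP and ADP mixture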
Outline: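 ADP-Glo luminescence read after a 60 min room-temperature incubation of compound with an ATP/ADP mix (0.08 mM/0.02 mM) and no kinase, following a 20 min compound preincubation. Signal scaled between ATP+ADP (max) and 0.1 mM ATP-only (min) wells; Tris pH 7.5, Mg2+, DTT.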

[18] = qHTS profiling for inhibitors of Plasmodium falciparum (3D7) proliferation (AID 743322);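 further: infected erythrocytes exposed to compound for 72 h before lysis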; conditions: P. falciparum 3D7 proliferation; at 28.7 µM (top of the series) unless noted
Outline: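 Parasite DNA was quantified by SYBR Green I fluorescence (ex 485, em 535 nm) after overnight lysis in saponin/Triton buffer at room temperature. Cultures at 0.3% parasitemia and 2.5% hematocrit were first exposed to compound for 72 h at 37 C; signals were normalised to artemisinin (0.29 uM) and vehicle wells.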

[19] = qHTS profiling for inhibitors of Plasmodium falciparum (DD2) proliferation (AID 743323; call rule not given here); conditions: lower = more inhibition; at 28.7 µM (top of the series) unless noted
Outline: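 P. falciparum Dd2-infected erythrocytes (0.3% parasitemia, 2.5% hematocrit) exposed 72 h at 37 C, 5% CO2. Lysis with SYBR Green, overnight at room temperature, fluorescence 485/535 nm; normalized to 0.29 uM artemisinin and DMSO.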

T1 sequence (P35557 whole entry, looked up): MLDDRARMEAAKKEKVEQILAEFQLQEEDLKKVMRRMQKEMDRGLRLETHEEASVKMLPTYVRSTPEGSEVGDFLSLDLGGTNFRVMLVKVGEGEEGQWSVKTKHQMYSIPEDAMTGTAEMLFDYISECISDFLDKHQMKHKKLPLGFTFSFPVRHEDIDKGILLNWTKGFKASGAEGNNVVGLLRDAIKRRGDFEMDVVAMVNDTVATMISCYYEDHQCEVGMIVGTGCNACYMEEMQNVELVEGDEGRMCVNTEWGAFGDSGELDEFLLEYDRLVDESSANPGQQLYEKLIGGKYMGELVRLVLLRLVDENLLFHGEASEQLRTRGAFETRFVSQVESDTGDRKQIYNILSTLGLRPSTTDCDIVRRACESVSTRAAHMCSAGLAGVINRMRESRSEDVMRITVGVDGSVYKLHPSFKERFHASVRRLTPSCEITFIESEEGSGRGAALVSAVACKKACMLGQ
T1 sequence (Q14397 whole entry, looked up): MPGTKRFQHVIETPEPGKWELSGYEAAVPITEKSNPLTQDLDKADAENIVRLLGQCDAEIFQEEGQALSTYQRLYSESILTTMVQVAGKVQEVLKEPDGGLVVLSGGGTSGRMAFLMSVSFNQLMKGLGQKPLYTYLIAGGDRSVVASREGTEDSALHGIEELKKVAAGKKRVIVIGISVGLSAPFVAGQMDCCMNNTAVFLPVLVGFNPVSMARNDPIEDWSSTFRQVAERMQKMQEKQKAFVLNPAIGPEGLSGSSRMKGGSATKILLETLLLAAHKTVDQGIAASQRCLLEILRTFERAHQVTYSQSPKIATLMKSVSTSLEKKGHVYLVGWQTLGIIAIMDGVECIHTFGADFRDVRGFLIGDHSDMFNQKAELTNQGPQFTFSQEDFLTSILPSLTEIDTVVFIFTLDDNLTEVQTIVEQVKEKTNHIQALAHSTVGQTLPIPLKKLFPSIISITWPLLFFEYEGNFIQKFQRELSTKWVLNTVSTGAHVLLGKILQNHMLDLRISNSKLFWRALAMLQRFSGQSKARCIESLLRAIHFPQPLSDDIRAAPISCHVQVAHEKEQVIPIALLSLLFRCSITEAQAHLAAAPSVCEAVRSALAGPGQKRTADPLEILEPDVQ
Peroxisome proliferator-activated receptor alpha (Homo sapiens), sequence (Q07869 whole entry, looked up): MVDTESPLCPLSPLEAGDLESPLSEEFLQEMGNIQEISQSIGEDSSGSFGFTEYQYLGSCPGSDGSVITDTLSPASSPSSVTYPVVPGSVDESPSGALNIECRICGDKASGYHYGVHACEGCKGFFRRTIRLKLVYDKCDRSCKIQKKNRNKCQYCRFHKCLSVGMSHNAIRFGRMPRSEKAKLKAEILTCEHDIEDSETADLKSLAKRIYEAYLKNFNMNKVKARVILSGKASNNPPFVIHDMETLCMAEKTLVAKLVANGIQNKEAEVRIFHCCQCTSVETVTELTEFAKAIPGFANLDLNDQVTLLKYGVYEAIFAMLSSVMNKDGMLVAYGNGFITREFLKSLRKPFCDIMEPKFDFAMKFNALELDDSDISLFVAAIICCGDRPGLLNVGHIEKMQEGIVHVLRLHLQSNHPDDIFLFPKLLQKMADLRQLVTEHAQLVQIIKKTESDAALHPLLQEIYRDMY
Arylsulfatase A (Homo sapiens), sequence (P15289 whole entry, looked up): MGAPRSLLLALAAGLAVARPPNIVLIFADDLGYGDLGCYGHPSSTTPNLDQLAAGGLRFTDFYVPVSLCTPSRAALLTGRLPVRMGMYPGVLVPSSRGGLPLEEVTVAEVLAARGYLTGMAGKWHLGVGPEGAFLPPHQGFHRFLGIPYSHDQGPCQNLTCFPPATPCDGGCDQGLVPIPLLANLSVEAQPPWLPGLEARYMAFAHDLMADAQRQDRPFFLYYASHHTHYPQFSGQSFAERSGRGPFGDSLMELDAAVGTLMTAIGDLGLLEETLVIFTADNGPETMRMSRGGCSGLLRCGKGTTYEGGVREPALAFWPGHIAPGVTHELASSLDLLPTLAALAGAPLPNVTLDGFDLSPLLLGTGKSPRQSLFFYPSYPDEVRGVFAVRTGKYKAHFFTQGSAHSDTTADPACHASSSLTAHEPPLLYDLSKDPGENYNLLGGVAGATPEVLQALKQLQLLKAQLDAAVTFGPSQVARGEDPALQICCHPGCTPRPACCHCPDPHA
Tyrosine-protein kinase Yes (Homo sapiens), sequence (P07947 whole entry, looked up): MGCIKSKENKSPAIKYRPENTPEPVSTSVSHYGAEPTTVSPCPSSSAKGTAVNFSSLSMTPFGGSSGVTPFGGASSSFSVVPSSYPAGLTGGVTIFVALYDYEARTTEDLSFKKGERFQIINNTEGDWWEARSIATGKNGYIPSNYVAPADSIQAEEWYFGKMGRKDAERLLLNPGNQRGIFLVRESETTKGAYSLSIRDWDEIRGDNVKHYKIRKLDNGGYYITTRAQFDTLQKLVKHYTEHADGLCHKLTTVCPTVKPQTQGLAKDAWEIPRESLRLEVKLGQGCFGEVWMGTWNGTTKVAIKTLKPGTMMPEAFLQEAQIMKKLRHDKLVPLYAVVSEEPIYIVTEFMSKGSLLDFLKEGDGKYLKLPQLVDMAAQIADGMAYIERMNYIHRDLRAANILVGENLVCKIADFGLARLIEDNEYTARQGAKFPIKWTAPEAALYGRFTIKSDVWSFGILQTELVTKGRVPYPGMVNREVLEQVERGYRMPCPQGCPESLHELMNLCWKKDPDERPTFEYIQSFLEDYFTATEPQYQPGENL
Nuclear receptor ROR-gamma (Homo sapiens), sequence (P51449 whole entry, looked up): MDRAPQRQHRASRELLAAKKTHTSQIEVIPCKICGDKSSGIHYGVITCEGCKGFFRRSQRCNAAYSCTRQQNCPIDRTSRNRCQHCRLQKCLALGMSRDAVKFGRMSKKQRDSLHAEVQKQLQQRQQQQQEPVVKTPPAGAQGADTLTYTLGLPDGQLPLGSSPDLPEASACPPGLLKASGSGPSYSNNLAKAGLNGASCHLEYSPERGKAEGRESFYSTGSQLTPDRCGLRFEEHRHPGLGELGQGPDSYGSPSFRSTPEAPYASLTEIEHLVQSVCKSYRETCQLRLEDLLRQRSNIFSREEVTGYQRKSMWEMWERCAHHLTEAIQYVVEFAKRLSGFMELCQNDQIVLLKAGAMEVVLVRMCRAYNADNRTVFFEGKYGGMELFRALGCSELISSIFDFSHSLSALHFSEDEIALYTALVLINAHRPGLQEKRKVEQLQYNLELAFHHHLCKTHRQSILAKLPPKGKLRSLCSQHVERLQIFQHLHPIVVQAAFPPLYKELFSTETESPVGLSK

## NC(=O)c1cnccn1
[1]
  activation: -0.771% (inactive) and 0.812% (inactive)
[2]
  max response: -0.88% (inactive) and -1.97% (inactive)
[3]
  outcome: inactive
[4]
  outcome: inactive
[5]
  outcome: inactive
[6]
  Potency: inactive
[7]
  outcome: inactive
[8]
  outcome: inactive
[9]
  outcome: inactive
[10]
  max response: 6.82% (inactive) and 7.56% (inactive)
[11]
  outcome: inactive
[12]
  outcome: inactive
[13]
  max response: -3.29% (inactive) and 14.5% (inactive)
[14]
  max response: 4.61% (inactive) and 0.671% (inactive)
[15]
  Potency: inactive

## OC[C@H](Cc1ccccc1)Nc1nc(Oc2ccc3c(c2)CCC3)nc2c1ncn2Cc1ccc(-c2ccccc2)cc1
[16]
  Potency: inactive
[17]
  outcome: inactive
[13]
  max response: -2.93% (inactive)
[18]
  remaining parasite growth % (stronger effect = lower value): 6.42%
[19]
  activity, percent of control: 5.17%

## Cc1ccccc1C(OCCN(C)C)c1ccccc1 (configuration not stated)
[1]
  activation: 0.382% (inactive)
[2]
  max response: -4.12% (inactive)
[4]
  outcome: inactive
[5]
  outcome: inactive
[6]
  Potency: inactive
[7]
  outcome: inactive
[8]
  outcome: inactive
[10]
  max response: -8.13% (inactive)
[11]
  outcome: inactive
[12]
  outcome: inactive
[13]
  max response: 21.5% (inactive) and -9.62% (inactive) and 11.5% (inactive)
[14]
  max response: -14.1% (inactive)

Source: PubChem BioAssay (NCATS)
